The supplement of paper PMC6555819

What was measured:
Assay in all cases: PBM binding z-score (relative to random genomic background probes); higher = stronger binding; sequences stand for … in GC…GCGATTGACAGCGTAGAATGAAGG
[1] = system: RARb homodimer (NR concentration 270 nM)
In short: (§1)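 Custom Agilent 4×180K protein-binding microarrays carried double-stranded probes, each with a 34-nt variable region. These regions held direct-repeat seeds, single-nucleotide variants, half-site ablations and random human genomic background sequences. Ligand-free nuclear receptor dimers were incubated on the arrays for 1 h, antibodies against each partner (one per run) detected binding, and scanned fluorescence was regression-normalized. Binding z-scores take the random background probes as reference.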

[2] = system: RARg:RXRa (NR concentration 270 nM, RXRa partner concentration 90 nM)
In short: as §1

[3] = system: RARg homodimer (NR concentration 270 nM)
In short: as §1

[4] = system: RXRa DBDmut IVT, anti-RXR (DBD mutation: RXRa K156A/R161A, NR concentration 90 nM)
In short: as §1

[5] = system: RXRa homodimer (NR concentration 180 nM)
In short: as §1

[6] = system: THRa:RXRa (NR concentration 90 nM, RXRa partner concentration 90 nM)
In short: as §1

[7] = system: THRa homodimer (NR concentration 90 nM)
In short: as §1

[8] = system: VDR homodimer (NR concentration 270 nM)
In short: as §1

[9] = system: VDR:RXRa (NR concentration 270 nM, RXRa partner concentration 90 nM)
In short: as §1

Sequence | PBM binding z-score [1] | PBM binding z-score [2] | PBM binding z-score [3] | PBM binding z-score [4] | PBM binding z-score [5] | PBM binding z-score [6] | PBM binding z-score [7] | PBM binding z-score [8] | PBM binding z-score [9]
ATCTCTAGGTAAGACTCACTTCAGTGAAGAACGC | -0.0357 | -0.204 | 0.301 | 0.173 | -0.184 | 0.282 | 0.429 | -0.111 | 
TCGAGTAGGTTAGGGGAATTCAGAATGGCGTCGA | 0.239 | -0.23 | -0.153 | 0.0691 | -0.0464 | 0.0502 | -0.191 | -0.0168 | -0.154
CCTGCTAGGTCATGGCCAGCTAATCTACAGTATG | 3.06 | 3.9 | 4.02 | 1.3 | 2.92 | 3.02 | 0.915 | 0.188 | 1.43
TCTGCTAGGTCAGTTGTTCAGCTAACGAGCTGCC | 2.19 | 2.19 | 3.35 | 0.434 | 0.641 | 1.25 | 0.158 | -0.531 | -0.272
CGTCAAAGTTCAACTAAGCTAACGTAAAGCACGC | 4.31 | 5.83 | 6.59 | 4.75 | 5.2 | 2.48 | 0.187 | 3.66 | 4.35
CGTCCAAGGTCAGAGAGGTCAGTGGATGCCGAGT | 5.54 | 6.26 | 7.05 | 3.42 | 5.46 | 4.29 | 3.05 | 5.52 | 7.33
CCTACTGGGGCATCAGGTCATTGATATCAACGTT | 2.89 | 2.6 | 2.39 | 0.331 | 1.87 | 3.19 | 2.71 | 2.06 | 1.85
AGTCAAAGTTCAGGACGAGGTAACGTGAAGCACG | 1.95 | 4.86 | 4.39 | 2.8 | 3.03 | 3.97 | 1.65 | 1.62 | 3.16
GCAGACAGGTGAAACGCAGGTAAATCAGGGTGGC | 0.00843 | 0.816 | -0.0582 | -0.477 | 0.544 | 1.23 | -0.537 | -0.336 | -0.374
CCTTACGGGTCGCGAGGTTATAGCACGACGAGCG | 1.57 | 3.39 | 2.09 | 0.0933 | 4 | 2.25 | 0.349 | 0.904 | 2.88
CCGACTGGGGCATATGGTTACCATAAGCCAGCCC | -0.243 | -0.00585 | 0.046 | -0.59 | 0.109 | -1.07 | -0.688 | -0.752 | -0.695
TCTTGAAGATCAACAGGAGGTTAAGAAAGATCGA | 0.572 | 1.45 | 0.367 | 0.56 | 1.25 | 0.975 | -0.383 | -0.404 | 0.872
GGCACGAGGGCAAAGTTGATAGCATCTGTCGACG | 1.26 | 2.26 | 1.99 | 2.39 | 2.19 | 1.33 | -0.552 | 1.29 | 1.23
CATACAGGGTCAGCTAGGCCAGGGTAGGGACGGC | 3.59 | 4.48 | 5.13 | 0.607 | 4.42 | 3.28 | 1.26 | 1.47 | 3.64
GCTAGTTGGTCAGAAAAAGGTCACACACCGGTCG | 5.21 | 5.28 | 4.72 | 0.268 | 4.82 | 3.52 | 1.44 | 1.71 | 
TAGGCTAGGTCATGGGCCAGTATACCACGCGAAC | 2.94 | 4.33 | 4.94 | 0.455 | 3.29 | 3.11 | 1.2 | 0.234 | 
